Experimental data: PubChem BioAssay (Tox21)
“And” between values parts separate entries of the source, which are not always exact repeats. Identical values can stand only once. Inconclusive results are not listed. The source made the active and inactive calls. Unless noted, calls come from the whole dose curve; as a rule, active = well fitted curve in the direction sought with a large enough effect in the repeat runs; inconclusive = weak or mixed curves; inactive = no such curve, though single readings can be large; an effect the other way counts as inactive or inconclusive.

Experiments:
[1] = qHTS assay for small molecule agonists of the p53 signaling pathway (AID 651631; calls by dose curve; note: nearly all actives have a fitted effect of over 15% in size)
Outline: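 Beta-lactamase reporter activity under p53 response elements was quantified in HCT-116 cells by FRET fluorescence, following 16 h incubation with test compounds at 37 °C and 2 h substrate development at room temperature.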

[2] = qHTS assay for small molecules that induce genotoxicity in human embryonic kidney cells expressing luciferase-tagged ATAD5 (AID 651632); note: nearly all actives have a fitted effect of over 15% in size; note: potency is the fitted concentration of half-maximal effect
Outline: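 Concentration-response screen for ATAD5 upregulation in HEK293T luciferase reporter cells; 16 hr treatment at 37C, then luminescence after 30 min with Amplite at room temperature.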

[3] = qHTS assay for small molecule agonists of the p53 signaling pathway - cell viability (AID 651633; calls by dose curve;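 note: p53RE-bla HCT reporter cells with a stable beta-lactamase p53 reporter; series mostly up to about 83 µM; nearly all actives have a fitted effect of over 30% in size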)
Outline: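 p53RE-bla cells, seeded at 4,000 per well and rested 5 h at 37 C/5% CO2, received compounds in DMSO for 16 h at 37 C. CellTiter-Glo was then added, and luminescence was read after 30 min at room temperature to gauge cytotoxicity.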

[4] = qHTS assay for small molecules that induce genotoxicity in human embryonic kidney cells expressing luciferase-tagged ATAD5 - cell viability (AID 651634; calls by dose curve; note: nearly all actives have a fitted effect of over 25% in size)
Outline: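 15.5 hr compound or vehicle exposure of HEK293T cells expressing luciferase-tagged ATAD5 at 37C; live-cell protease activity is read by fluorescence after 30 min of CellTiter-Fluor.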

[5] = qHTS assay for small molecule disruptors of the mitochondrial membrane potential - cell viability (AID 720634; calls by dose curve; note: nearly all actives have a fitted effect of over 20% in size; note: potency is the fitted concentration of half-maximal effect)
Outline: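 In this qHTS format, HepG2 cells plated overnight were pinned with compound, incubated 1 hr, and assayed for ATP luminescence with CellTiter-Glo after m-MPI dye addition.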

[6] = qHTS assay for small molecule disruptors of the mitochondrial membrane potential (AID 720635); note: potency is the fitted concentration of half-maximal effect
Outline: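 HepG2 cells (2,000/well) attached overnight at 37C, then took compound for 1 hr at 37C, 5% CO2. Mito-MPS dye was added for 30 min; fluorescence was read at 490/535 nm (monomers) and 540/590 nm (aggregates).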

[7] = qHTS assay to test for compound auto fluorescence at 590 nm (red) in HepG2 cells (AID 720674)
Outline: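 Intrinsic compound fluorescence in the red window (Ex/Em 540/590 nm) is measured in attached HepG2 cells exposed for 1 hr, DMSO vehicle as baseline, benchmarked to Rose Bengal sodium.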

[8] = qHTS assay to test for compound auto fluorescence at 535 nm (green) in HepG2 cells (AID 720675)
[9] = qHTS assay to test for compound auto fluorescence at 460 nm (blue) in HEK293 cells (AID 720678)
Outline: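 Intrinsic compound fluorescence is recorded in live HEK293 cultures after overnight incubation at 37C, 5% CO2, using excitation 405 nm and emission 460 nm. Values are referenced to triamterene.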

[10] = qHTS assay to test for compound auto fluorescence at 590 nm (red) in HEK293 cells (AID 720679)
Outline: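 Red autofluorescence, HEK293 cells: 2,000 cells/well; attach 4-5 hr 37C; add 23 nL cpd or DMSO; incubate o/n 37C 5% CO2; read Ex540/Em590; Rose Bengal sodium reference.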

[11] = qHTS assay to test for compound auto fluorescence at 535 nm (green) in HEK293 cells (AID 720680)
[12] = qHTS assay to test for compound auto fluorescence at 460 nm (blue) in HEK293 cell free culture (AID 720681)
Outline: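 Test compounds were pinned into cell-free culture medium (DMEM with 10% FBS) and fluorescence was read directly at Ex/Em 405/460 nm. Signals were expressed as fluorescence equivalents of triamterene, with DMSO vehicle as control.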

[13] = qHTS assay to test for compound auto fluorescence at 535 nm (green) in HEK293 cell free culture (AID 720682)
Outline: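 Each library compound, or DMSO control, is added by pintool to medium alone, comprising DMEM and 10% FBS. Emission at 535 nm following 485 nm excitation is quantified against fluorescein.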

[14] = qHTS assay to test for compound auto fluorescence at 590 nm (red) in HEK293 cell free culture (AID 720683)
Outline: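 Tox21 10K library compounds were pinned into cell-free DMEM with 10% FBS and fluorescence was read at excitation 540 nm. Activity is expressed as Rose Bengal sodium equivalency.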

[15] = qHTS assay to test for compound auto fluorescence at 590 nm (red) in HepG2 cell free culture (AID 720684)
Outline: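 Ex 540 / Em 590 nm read of compound in cell-free MEM (10% FBS). Rose Bengal sodium reference.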

[16] = qHTS assay to test for compound auto fluorescence at 460 nm (blue) in HepG2 cell free culture (AID 720685)
Outline: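 Cell-free plates of MEM plus 10% FBS received 23 nL compound or DMSO vehicle; blue-channel (405/460 nm) intensity scored against triamterene as reference fluorophore.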

[17] = qHTS assay to test for compound auto fluorescence at 535 nm (green) in HepG2 cell free culture (AID 720686)
[18] = qHTS assay to test for compound auto fluorescence at 460 nm (blue) in HepG2 cells (AID 720687)
Outline: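 Cells (2,000/well in MEM with 10% FBS) attached overnight at 37 C, then were exposed to compound or DMSO for 1 hr at 37 C, 5% CO2. Fluorescence read at Ex/Em 405/460 nm, expressed as triamterene-equivalent signal.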

[19] = target: Glucocorticoid receptor (Homo sapiens) (UniProt P04150); assay: qHTS assay to identify small molecule agonists of the glucocorticoid receptor (GR) signaling pathway (AID 720691; active = well fitted activation curve with a large enough effect in the signal ratio in the repeat runs, not every such curve was filed as active; the % refers to the signal ratio)
Outline: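 Measures GR pathway activation through a GRE-beta-lactamase reporter stably integrated in HeLa cells, with 18 h compound treatment at 37 C and fluorescence detection using a FRET substrate.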

[20] = target: Glucocorticoid receptor (Homo sapiens) (UniProt P04150); assay: qHTS assay to identify small molecule antagonists of the glucocorticoid receptor (GR) signaling pathway (AID 720692; active = well fitted inhibition curve with a large enough effect in the signal ratio in the repeat runs, not every such curve was filed as active; the % refers to the signal ratio)
Outline: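 Tox21 10K library screened in concentration-response for blockade of dexamethasone (5 nM final)-induced GRE-bla reporter activity in HeLa cells; 18 h treatment, fluorescence read.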
% is set by controls: 0 for no effect and ±100 for the full control effect.

Glucocorticoid receptor (Homo sapiens), sequence (P04150 whole entry, looked up): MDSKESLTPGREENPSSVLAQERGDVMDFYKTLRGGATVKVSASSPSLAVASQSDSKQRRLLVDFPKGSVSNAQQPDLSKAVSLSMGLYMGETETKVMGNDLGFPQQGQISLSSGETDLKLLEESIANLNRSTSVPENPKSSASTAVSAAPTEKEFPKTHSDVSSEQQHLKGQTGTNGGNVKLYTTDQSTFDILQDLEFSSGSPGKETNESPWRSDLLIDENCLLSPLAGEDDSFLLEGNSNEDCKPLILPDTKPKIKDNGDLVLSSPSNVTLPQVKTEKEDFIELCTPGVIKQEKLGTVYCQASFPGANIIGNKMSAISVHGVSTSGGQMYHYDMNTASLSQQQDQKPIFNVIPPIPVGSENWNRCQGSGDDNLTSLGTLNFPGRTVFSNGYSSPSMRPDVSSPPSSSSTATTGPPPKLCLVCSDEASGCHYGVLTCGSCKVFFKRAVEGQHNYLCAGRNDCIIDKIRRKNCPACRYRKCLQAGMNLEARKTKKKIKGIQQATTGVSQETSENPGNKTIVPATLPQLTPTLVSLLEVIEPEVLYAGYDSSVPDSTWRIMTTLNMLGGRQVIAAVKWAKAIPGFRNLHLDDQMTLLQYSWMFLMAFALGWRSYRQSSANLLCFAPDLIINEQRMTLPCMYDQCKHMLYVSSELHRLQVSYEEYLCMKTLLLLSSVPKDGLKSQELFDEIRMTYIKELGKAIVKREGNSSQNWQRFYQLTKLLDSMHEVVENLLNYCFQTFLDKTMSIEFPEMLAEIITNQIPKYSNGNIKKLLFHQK

O=C(OCCOCCO)c1ccccc1Nc1cccc(C(F)(F)F)c1
inactive: Potency [1] | Potency [2] | Potency [3] | Potency [4] | Potency [5] | Potency [6] | fluorescence, relative to Rose Bengal [7] -0.199% [at 18.6 µM] | fluorescence, % of fluorescein control [8] 0.199% [at 18.6 µM] | fluorescence, % of triamterene [9] -0.0212% [at 18.6 µM] | fluorescence, % of fluorescent control [10] 0.0507% [at 18.6 µM] | fluorescence, % of fluorescein [11] -0.0064% [at 18.6 µM] | fluorescence, % of fluorescent control [12] -0.158% [at 18.6 µM] | activity change [13] 0.0151% [at 18.6 µM] | fluorescence, % of fluorescent control [14] -0.579% [at 18.6 µM] | fluorescence, % of Rose Bengal [15] -0.0242% [at 18.6 µM] | fluorescence, % of fluorescent control [16] -0.0111% [at 18.6 µM] | fluorescence, % of fluorescein control [17] 0.0209% [at 18.6 µM] | fluorescence, % of fluorescent control [18] -0.0068% [at 18.6 µM] | Potency [19]

O=C(O)c1cccc(O)c1
inactive: Potency [1] | Potency [2] | Potency [3] | Potency [4] | Potency [5] | Potency [6] | outcome [7] | outcome [8] | Potency [9] | outcome [10] | outcome [11] | Potency [12] | outcome [13] | outcome [14] | outcome [15] | Potency [16] | outcome [17]

Cc1oncc1C(=O)Nc1ccc(C(F)(F)F)cc1
active: Potency [2] 5.07 µM and 2.73 µM | Potency [5] 61.1 µM | Potency [6] 10.1 µM and 7.7 µM
inactive: Potency [1] | Potency [3] | Potency [4] | outcome [7] | outcome [8] | Potency [9] | outcome [10] | outcome [11] | Potency [12] | outcome [13] | outcome [14] | outcome [15] | Potency [16] | outcome [17] | Potency [18] | Potency [19]

CN1C(=O)CC(C)(c2ccccc2)C1=O (stereo not drawn)
inactive: Potency [1] | Potency [2] | Potency [3] | Potency [4] | Potency [5] | Potency [6] | outcome [7] | outcome [8] | Potency [9] | outcome [10] | outcome [11] | Potency [12] | outcome [13] | outcome [14] | outcome [15] | Potency [16] | outcome [17] | Potency [18]

CC(C)CCCC(=O)O
inactive: Potency [1] | Potency [2] | Potency [3] | Potency [4] | Potency [5] | Potency [6] | outcome [7] | outcome [8] | Potency [9] | outcome [10] | Potency [12] | outcome [13] | outcome [14] | outcome [15] | Potency [16] | outcome [17] | Potency [18] | Potency [19] | Potency [20]

C[Si](NC1CCCCC1)(NC1CCCCC1)NC1CCCCC1
inactive: Potency [1] | Potency [2] | Potency [3] | Potency [4] | Potency [5] | Potency [6] | outcome [7] | outcome [8] | Potency [9] | outcome [10] | outcome [11] | Potency [12] | outcome [13] | outcome [14] | outcome [15] | Potency [16] | outcome [17] | Potency [19] | Potency [20]

CC(C)(C)C(=O)C(Oc1ccc(Cl)cc1)n1ccnc1 (stereo not drawn)
inactive: Potency [1] | Potency [2] | Potency [3] | Potency [4] | Potency [5] | outcome [7] | outcome [8] | Potency [9] | outcome [10] | outcome [11] | Potency [12] | outcome [13] | outcome [14] | outcome [15] | Potency [16] | outcome [17] | Potency [18]

CCN(CC)CCNC(=O)c1ccc(NC(C)=O)cc1
inactive: Potency [1] | Potency [2] | Potency [3] | Potency [4] | Potency [5] | Potency [6] | outcome [7] | outcome [8] | Potency [9] | outcome [10] | outcome [11] | Potency [12] | outcome [13] | outcome [14] | outcome [15] | Potency [16] | outcome [17] | Potency [18] | Potency [19] | Potency [20]

CCOC(=O)/C=C/C(=O)O
inactive: Potency [1] | Potency [2] | Potency [3] | Potency [4] | Potency [5] | Potency [6] | outcome [7] | outcome [8] | Potency [9] | outcome [10] | outcome [11] | Potency [12] | outcome [13] | outcome [14] | outcome [15] | Potency [16] | outcome [17] | Potency [18]

CCC(C(=O)OCCOCCN(CC)CC)c1ccccc1 (stereo not drawn)
inactive: Potency [1] | Potency [2] | Potency [3] | Potency [4] | Potency [5] | Potency [6] | outcome [7] | outcome [8] | Potency [9] | outcome [10] | outcome [11] | Potency [12] | outcome [13] | outcome [14] | Potency [16] | outcome [17] | Potency [18] | Potency [19] | Potency [20]

CC(=N\O)/C(C)=N/O
inactive: Potency [1] | Potency [2] | Potency [3] | Potency [4] | Potency [5] | outcome [7] | outcome [8] | Potency [9] | outcome [10] | outcome [11] | Potency [12] | outcome [13] | outcome [14] | outcome [15] | Potency [16] | outcome [17] | Potency [18]

NCC1CCCC(CN)C1 (stereo not drawn)
inactive: Potency [1] | Potency [2] | Potency [3] | Potency [4] | Potency [5] | Potency [6] | outcome [8] | Potency [9] | outcome [10] | outcome [11] | Potency [12] | outcome [13] | outcome [14] | outcome [15] | Potency [16] | outcome [17] | Potency [18] | Potency [20]

CN1CCCN=C1/C=C/c1cccs1
inactive: Potency [1] | Potency [2] | Potency [3] | Potency [4] | Potency [5] | Potency [6] | outcome [7] | outcome [8] | Potency [9] | outcome [10] | outcome [11] | Potency [12] | outcome [13] | outcome [14] | outcome [15] | Potency [16] | outcome [17] | Potency [18] | Potency [19] | Potency [20]

COc1ccc(CCC(=O)c2c(O)cc(O[C@@H]3O[C@H](CO)[C@@H](O)[C@H](O)[C@H]3O[C@@H]3O[C@@H](C)[C@H](O)[C@@H](O)[C@H]3O)cc2O)cc1O
inactive: Potency [1] | Potency [2] | Potency [3] | Potency [4] | Potency [5] | Potency [6] | outcome [7] | outcome [8] | Potency [9] | outcome [10] | outcome [11] | Potency [12] | outcome [13] | outcome [14] | outcome [15] | Potency [16] | outcome [17] | Potency [18]
